In PubChem BioAssay (NCATS):
Inconclusive results are not listed. Calls of active or inactive are those of the source. Unless noted, calls come from the whole dose curve; as a rule, active = well fitted curve in either direction with a large enough effect (not every such curve was filed as active); inconclusive = small, poorly fitted or top-dose-only effect, or another doubt; inactive = flat fitted curve, though single readings scatter.

Legend:
[1] = target: Lysosomal acid glucosylceramidase (Homo sapiens) (UniProt P04062); test: Glucocerebrosidase-p2 (AID 348; in the data active = potency below about 10 µM; note: potency is the fitted concentration of half-maximal effect); conditions: purified GBA, blue fluorogenic substrate, 40 min
Chain of Lysosomal acid glucosylceramidase (Homo sapiens) (P04062 whole entry, looked up): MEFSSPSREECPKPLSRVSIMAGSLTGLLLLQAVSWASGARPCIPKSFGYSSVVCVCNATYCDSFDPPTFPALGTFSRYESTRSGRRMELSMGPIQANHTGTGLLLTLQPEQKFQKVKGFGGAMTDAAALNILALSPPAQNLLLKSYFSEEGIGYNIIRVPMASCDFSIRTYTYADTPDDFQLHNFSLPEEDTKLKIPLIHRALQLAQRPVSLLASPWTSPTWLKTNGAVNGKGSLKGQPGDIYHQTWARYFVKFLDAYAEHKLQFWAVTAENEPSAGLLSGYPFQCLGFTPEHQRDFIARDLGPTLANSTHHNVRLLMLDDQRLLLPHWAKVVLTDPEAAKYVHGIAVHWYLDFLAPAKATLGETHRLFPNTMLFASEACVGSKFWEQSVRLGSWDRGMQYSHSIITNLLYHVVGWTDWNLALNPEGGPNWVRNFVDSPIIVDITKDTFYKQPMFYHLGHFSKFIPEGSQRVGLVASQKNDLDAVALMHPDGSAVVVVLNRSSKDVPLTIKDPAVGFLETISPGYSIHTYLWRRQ
Procedure, shortened: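 Compounds titrated from 0.6 nM upwards against 0.2 nM enzyme in pH 5.9 citric acid/KH2PO4, taurocholate, tween-20; blue fluorogenic substrate 80 uM, 40 min room temperature, stopped and read Ex 365/Em 440 for AC50.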

[2] = AP1 Signaling Pathway (AID 357); conditions: ME-180 AP-1-bla reporter, EGF-induced, beta-lactamase ratio, 5 h; at 7.69 µM (top of the series) unless noted;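 note: ME-180 reporter cells stimulated with EGF at its EC50 level; % is set by controls: 0 for no effect and ±100 for the full control effect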
Procedure, shortened: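 Read-out was the 460nm/530nm emission ratio (excitation 405nm) after CCF4 loading for 2.5 hours at room temperature. Cells carried an AP-1-driven beta-lactamase reporter, were stimulated with EC50 EGF plus compound for 5 hours, and AC50 values came from titrations.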

[3] = target: Cytochrome P450 1A2 (Homo sapiens) (UniProt P05177); test: p450-cyp1a2 (AID 410; calls by dose curve; note: potency is the fitted concentration of half-maximal effect;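 for activity change, negative = inhibition: -100% = full effect of reference inhibitor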); conditions: recombinant CYP1A2, luciferin-ME demethylation, luminescence; series mostly up to 11.4 µM
Chain of Cytochrome P450 1A2 (Homo sapiens) (P05177 whole entry, looked up): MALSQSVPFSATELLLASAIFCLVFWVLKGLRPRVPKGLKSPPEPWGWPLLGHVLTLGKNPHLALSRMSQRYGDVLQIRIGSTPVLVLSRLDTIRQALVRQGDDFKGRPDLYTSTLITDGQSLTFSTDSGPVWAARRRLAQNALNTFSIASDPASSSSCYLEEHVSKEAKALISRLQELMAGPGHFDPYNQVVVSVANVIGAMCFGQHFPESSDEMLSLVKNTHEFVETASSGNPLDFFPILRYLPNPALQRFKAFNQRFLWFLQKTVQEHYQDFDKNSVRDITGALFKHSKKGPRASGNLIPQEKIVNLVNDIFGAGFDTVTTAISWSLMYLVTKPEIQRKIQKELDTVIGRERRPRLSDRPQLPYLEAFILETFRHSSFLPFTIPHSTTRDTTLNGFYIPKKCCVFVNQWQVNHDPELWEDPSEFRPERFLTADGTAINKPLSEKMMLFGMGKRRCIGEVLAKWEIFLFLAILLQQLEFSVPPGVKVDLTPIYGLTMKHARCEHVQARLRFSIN
Procedure, shortened: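 Inhibition was calculated relative to 57 uM furafylline (full inhibition). The reaction used human CYP1A2 at 20nM with Luciferin-ME at its Km, 100uM, driven by an NADPH-regenerating system for 60 min at room temperature.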

[4] = NFAT Signaling Pathway (AID 444); conditions: Jurkat NFAT-bla M1, carbachol, beta-lactamase ratio, 5 h; at 7.69 µM (top of the series) unless noted;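 note: carbachol stimulus at about its EC50 of 1 µM final; % is set by controls: 0 for no effect and ±100 for the full control effect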
Procedure, shortened: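 Jurkat cells carrying an NFAT-driven β-lactamase reporter and co-transfected muscarinic M1 receptor were treated with compound plus carbachol (1 uM final, an EC50 level) for 5 h at 37 °C. CCF4 loading followed for 1 h at RT; 460/530 nm ratio gave %activity.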

[5] = Stat Signaling Pathway (AID 446); conditions: ME-180 SIE beta-lactamase reporter, IL-6 stimulated, 5 h; at 7.69 µM (top of the series) unless noted;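 note: ME-180 cervical cancer cells given 40 pM IL-6 alongside compound; SIE-controlled beta-lactamase reporter measured as 460/530 nm FRET emission ratio; % is set by controls: 0 for no effect and ±100 for the full control effect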
Procedure, shortened: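 IL-6/STAT signaling read in ME-180 cells via an SIE beta-lactamase reporter. Stimulus was 40 pM IL-6 (its AC50) for 5 hrs, so both activation and inhibition register.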

[6] = target: Glucocorticoid receptor (Homo sapiens) (UniProt P04150); test: GR-GFP Redistribution (AID 450;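 active = compounds whose dose series gives a full or clear partial fitted curve of increased nuclear translocation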; note: potency is the fitted concentration of half-maximal effect); conditions: U2OS GR-GFP nuclear translocation, laser cytometry, 2 h
Chain of Glucocorticoid receptor (Homo sapiens) (P04150 whole entry, looked up, the tested form may be a part): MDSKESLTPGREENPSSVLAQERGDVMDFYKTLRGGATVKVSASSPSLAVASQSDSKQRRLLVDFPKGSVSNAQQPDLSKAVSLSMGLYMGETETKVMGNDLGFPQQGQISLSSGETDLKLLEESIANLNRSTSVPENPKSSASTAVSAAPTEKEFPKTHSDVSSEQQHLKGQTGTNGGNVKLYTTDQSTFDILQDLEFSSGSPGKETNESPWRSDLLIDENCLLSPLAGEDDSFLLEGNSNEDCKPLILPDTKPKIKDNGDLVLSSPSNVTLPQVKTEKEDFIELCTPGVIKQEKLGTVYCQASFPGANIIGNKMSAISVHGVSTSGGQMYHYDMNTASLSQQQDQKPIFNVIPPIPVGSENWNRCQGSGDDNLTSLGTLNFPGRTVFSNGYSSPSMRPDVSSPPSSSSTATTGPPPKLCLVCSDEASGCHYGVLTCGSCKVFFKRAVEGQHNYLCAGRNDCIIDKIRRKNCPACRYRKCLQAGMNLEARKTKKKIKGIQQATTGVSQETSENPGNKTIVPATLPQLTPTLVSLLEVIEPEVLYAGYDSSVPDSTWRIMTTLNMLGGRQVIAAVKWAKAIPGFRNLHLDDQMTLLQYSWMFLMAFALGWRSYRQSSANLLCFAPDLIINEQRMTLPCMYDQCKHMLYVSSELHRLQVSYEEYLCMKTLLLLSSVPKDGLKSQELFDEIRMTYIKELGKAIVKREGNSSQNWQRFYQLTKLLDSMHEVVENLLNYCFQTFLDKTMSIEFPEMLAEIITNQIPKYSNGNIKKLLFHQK

[7] = target: Glucocorticoid receptor (Homo sapiens) (UniProt P04150); test: GR-EFC Redistribution (AID 451; calls by dose curve; note: potency is the fitted concentration of half-maximal effect); conditions: CHO-K1 GR-EFC translocation, beta-gal luminescence, 2 h
Procedure, shortened: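 CHO-K1 cells stably expressing nuclear-localized β-gal enzyme acceptor and GR fused C-terminally to the enzyme donor fragment; ligand-driven nuclear translocation restores β-gal by complementation. Compounds titrated up to 46 uM final, 2 h at 37 °C; luminescence read.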

[8] = target: Mitogen-activated protein kinase 10 (Mus musculus) (UniProt Q61831); test: JNK3 AlphaScreen Assay (AID 530); conditions: JNK3 lysate, c-Jun phosphorylation; series mostly up to 11.4 µM;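 note: kinase came from lysate of stimulated human HepG2 cells; signal reports phosphorylation of biotinylated GST-cJun 1-79 at Ser73 with 10 µM ATP; % is set by controls: 0 for no effect and ±100 for the full control effect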
Procedure, shortened: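 JNK3 came from HepG2 lysates pre-activated with IL-1beta and TNF-alpha and phosphorylated biotinylated GST-cJun (1-79) at 10 uM ATP, pH 7.6, room temperature. Compounds were titrated. AlphaScreen signal used anti-phospho-cJun (Ser73) antibody.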

[9] = target: Cytochrome P450 2C9 (Homo sapiens) (UniProt P11712); test: qHTS Assay for Inhibitors and Substrates of Cytochrome P450 2C9 (AID 883; active = well fitted curve in the direction sought with a large enough effect; an effect the other way counts as inactive or inconclusive; note: potency is the fitted concentration of half-maximal effect; nearly all actives have a fitted effect of over 60% in size); conditions: recombinant CYP2C9, luciferin-H luminescence, 60 min; series mostly up to 11.4 µM
Chain of Cytochrome P450 2C9 (Homo sapiens) (P11712 whole entry, looked up): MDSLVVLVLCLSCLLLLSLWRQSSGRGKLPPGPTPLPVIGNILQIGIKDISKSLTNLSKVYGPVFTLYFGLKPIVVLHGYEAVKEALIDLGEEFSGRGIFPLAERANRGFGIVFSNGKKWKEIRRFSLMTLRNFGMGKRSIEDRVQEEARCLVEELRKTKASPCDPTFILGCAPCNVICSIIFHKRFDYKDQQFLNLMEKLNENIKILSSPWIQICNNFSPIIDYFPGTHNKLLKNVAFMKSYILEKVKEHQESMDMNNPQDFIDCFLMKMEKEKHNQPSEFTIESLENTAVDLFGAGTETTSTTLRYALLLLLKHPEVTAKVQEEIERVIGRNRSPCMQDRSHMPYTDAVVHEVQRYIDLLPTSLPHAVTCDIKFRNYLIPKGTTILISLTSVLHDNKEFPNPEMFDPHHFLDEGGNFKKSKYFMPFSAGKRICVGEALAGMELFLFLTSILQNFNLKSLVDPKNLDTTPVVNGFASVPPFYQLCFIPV
Procedure, shortened: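 Human CYP2C9 (10nM) hydroxylated Luciferin-H (100uM, at its KM) to luciferin in 25mM KPO4. Compound was preincubated 10 min at 37C, then NADPH regeneration started a 60 min reaction at 37C. Luminescence was read after detection reagent, normalized to 57uM sulphaphenazole.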

[10] = target: Cytochrome P450 3A4 (Homo sapiens) (UniProt P08684); test: qHTS Assay for Inhibitors and Substrates of Cytochrome P450 3A4 (AID 884; active = well fitted curve in the direction sought with a large enough effect; an effect the other way counts as inactive or inconclusive; note: potency is the fitted concentration of half-maximal effect; nearly all actives have a fitted effect of over 50% in size); conditions: recombinant CYP3A4, Luciferin-PPXE luminescence; series mostly up to 57.1 µM
Chain of Cytochrome P450 3A4 (Homo sapiens) (P08684 whole entry, looked up): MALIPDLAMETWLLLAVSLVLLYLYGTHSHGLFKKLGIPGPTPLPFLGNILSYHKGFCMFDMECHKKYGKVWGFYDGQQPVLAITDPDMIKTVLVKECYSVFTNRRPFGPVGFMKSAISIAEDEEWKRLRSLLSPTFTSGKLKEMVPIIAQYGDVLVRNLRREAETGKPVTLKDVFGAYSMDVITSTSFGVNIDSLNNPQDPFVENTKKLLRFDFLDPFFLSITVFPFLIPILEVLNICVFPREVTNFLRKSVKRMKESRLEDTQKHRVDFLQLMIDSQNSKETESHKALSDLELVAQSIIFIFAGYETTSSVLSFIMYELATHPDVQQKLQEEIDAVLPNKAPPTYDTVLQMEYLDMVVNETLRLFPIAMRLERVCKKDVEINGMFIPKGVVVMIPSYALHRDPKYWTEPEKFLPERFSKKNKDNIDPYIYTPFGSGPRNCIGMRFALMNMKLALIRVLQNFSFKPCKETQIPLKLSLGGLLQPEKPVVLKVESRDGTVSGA
Procedure, shortened: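 20 nM human CYP3A4 with 25 uM Luciferin-PPXE (at KM) in 200 mM KPO4, preincubated 10 min with compound; NADPH regeneration started a 60 min RT reaction. Luciferin detected by luminescence, normalized to 57 uM ketoconazole as full inhibition.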

[11] = target: Cytochrome P450 3A4 (Homo sapiens) (UniProt P08684); test: qHTS Assay for Activators of Cytochrome P450 3A4 (AID 885; active = well fitted curve in the direction sought with a large enough effect; an effect the other way counts as inactive or inconclusive; note: nearly all actives have a fitted effect of over 65% in size); conditions: recombinant CYP3A4, Luciferin-PPXE luminescence, 60 min; series mostly up to 11.4 µM
Procedure, shortened: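 Quantitative HTS format: compounds preincubated with 20nM human CYP3A4 and Luciferin-PPXE substrate at KM, reaction started by NADPH regeneration, stopped after 60 min, luciferase luminescence read 20 min later.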

[12] = target: Cytochrome P450 2C19 (Homo sapiens) (UniProt P33261); test: qHTS Assay for Inhibitors and Substrates of Cytochrome P450 2C19 (AID 899; active = well fitted curve in the direction sought with a large enough effect; an effect the other way counts as inactive or inconclusive; note: potency is the fitted concentration of half-maximal effect; nearly all actives have a fitted effect of over 60% in size); conditions: recombinant CYP2C19, luciferin-H EGE luminescence; series mostly up to 11.4 µM
Chain of Cytochrome P450 2C19 (Homo sapiens) (P33261 whole entry, looked up): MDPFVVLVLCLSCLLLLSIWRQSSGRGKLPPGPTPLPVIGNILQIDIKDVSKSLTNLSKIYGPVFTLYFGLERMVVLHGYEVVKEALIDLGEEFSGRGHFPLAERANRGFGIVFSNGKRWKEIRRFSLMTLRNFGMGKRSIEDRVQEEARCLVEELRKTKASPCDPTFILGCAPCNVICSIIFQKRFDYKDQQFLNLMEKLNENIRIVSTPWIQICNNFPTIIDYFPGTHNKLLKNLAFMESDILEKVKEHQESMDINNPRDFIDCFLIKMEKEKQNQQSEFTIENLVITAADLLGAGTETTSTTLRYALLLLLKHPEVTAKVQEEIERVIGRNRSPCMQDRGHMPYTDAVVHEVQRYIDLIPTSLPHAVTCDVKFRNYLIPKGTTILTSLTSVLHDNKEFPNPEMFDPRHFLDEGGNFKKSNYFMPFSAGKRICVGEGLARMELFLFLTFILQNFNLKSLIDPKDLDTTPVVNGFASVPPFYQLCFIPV
Procedure, shortened: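 Human CYP2C19 (5nM) with Luciferin-H EGE at 10uM (its KM) in 50mM KPO4 was preincubated with compound for 10 min at 37C. NADPH regeneration started a 60 min 37C reaction. Luciferin was read by luminescence, normalized to 57uM ketoconazole.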

[13] = target: 3',5'-cyclic-AMP phosphodiesterase 4B (Homo sapiens) (UniProt Q07343); test: qHTS Assay for Inhibitors of PDE-IV (AID 607; active = well fitted activation curve with a large enough effect in the main read-out, with a control signal flat, not every such curve was filed as active; note: % of control where 0% means no effect); conditions: HEK293 ACTOne CNG channel cells, membrane potential fluorescence; series mostly up to 22.9 µM
Chain of 3',5'-cyclic-AMP phosphodiesterase 4B (Homo sapiens) (Q07343 whole entry, looked up): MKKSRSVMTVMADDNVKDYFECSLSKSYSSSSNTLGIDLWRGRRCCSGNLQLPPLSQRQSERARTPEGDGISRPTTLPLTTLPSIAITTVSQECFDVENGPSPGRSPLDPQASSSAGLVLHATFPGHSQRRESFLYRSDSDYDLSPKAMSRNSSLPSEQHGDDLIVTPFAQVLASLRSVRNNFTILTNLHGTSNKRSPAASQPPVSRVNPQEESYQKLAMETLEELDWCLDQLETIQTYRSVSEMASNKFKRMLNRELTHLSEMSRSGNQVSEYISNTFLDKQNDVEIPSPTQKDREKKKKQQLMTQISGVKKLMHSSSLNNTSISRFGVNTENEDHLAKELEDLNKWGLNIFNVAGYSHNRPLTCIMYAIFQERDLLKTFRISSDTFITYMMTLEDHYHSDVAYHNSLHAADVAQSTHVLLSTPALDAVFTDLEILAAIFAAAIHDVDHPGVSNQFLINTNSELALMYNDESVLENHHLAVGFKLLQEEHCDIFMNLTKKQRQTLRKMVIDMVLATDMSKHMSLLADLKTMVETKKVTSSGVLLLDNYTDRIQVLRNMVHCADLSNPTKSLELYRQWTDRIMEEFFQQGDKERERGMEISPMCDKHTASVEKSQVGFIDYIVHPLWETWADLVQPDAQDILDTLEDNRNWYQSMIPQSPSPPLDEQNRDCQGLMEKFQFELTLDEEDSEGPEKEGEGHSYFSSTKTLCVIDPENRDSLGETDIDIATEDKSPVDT
Procedure, shortened: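 Live HEK293 cells with a modified cyclic nucleotide-gated (CNG) channel report intracellular cAMP via membrane-potential dye fluorescence (ex 535/em 590 nm). Endogenous PDE-IV was targeted. Compounds were tested at up to 22.9 uM final; RO 20-1724 100 uM served as control.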

[14] = qHTS Assay for Identification of Small Molecule Agonists for Hypoxia Response Element Signaling Pathway (AID 914; active = well fitted activation curve with a large enough effect in the signal ratio, with a control signal flat, not every such curve was filed as active; the % refers to the signal ratio; note: % of control where 0% means no effect); conditions: ME-180 (cervical carcinoma) HRE-bla reporter, beta-lactamase ratio, CoCl2, 17 h; activation: active compounds read high
Procedure, shortened: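 Positive modulation of EC50 CoCl2-induced hypoxia response element signaling is measured in ME-180 cells with a beta-lactamase reporter. Compounds are titrated, incubation runs 17 hours, and %Activity derives from the blue/green ratio.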

COc1ccccc1CCn1c(=O)c(-c2ccccc2)nc2cncnc21
active: Potency [3] 1 µM | Potency [9] 5.01 µM | Potency [10] 3.98 µM | Potency [12] 0.631 µM
inactive: Potency [1] > 11.4 µM | activity change, negative = inhibition [2] -5.11% | activity change, negative = inhibition [4] -9.96% | activity, negative = inhibition [5] -0.776% | Potency [6] > 9.22 µM | Potency [7] > 46 µM | Potency [8] | Potency [11]

CN(CCO)Cc1ncccc1O
inactive: Potency [1] > 11.4 µM | activity change, negative = inhibition [2] -2.61% | activity change, negative = inhibition [3] -10% [at 2.29 µM] | activity change, negative = inhibition [4] 14.9% | activity, negative = inhibition [5] 12.9% | Potency [6] > 46 µM | Potency [7] > 9.22 µM | Potency [13]

OCCCSCCO
inactive: Potency [1] > 11.4 µM | activity change, negative = inhibition [2] 5.52% | activity change, negative = inhibition [3] -19.1% [at 2.29 µM] | activity change, negative = inhibition [4] 7.44% | activity, negative = inhibition [5] -0.432% | Potency [6] > 46 µM | Potency [7] > 9.22 µM | Potency [8] | Potency [13] | activation [14] 7.65%

COc1ccc(-n2c(=O)c(C)nc3cnc(Oc4cccc(Cl)c4)nc32)cc1
active: Potency [3] 7.94 µM
inactive: Potency [1] > 11.4 µM | activity change, negative = inhibition [2] -20.7% | activity change, negative = inhibition [4] -1.69% | activity, negative = inhibition [5] -10.9% | Potency [6] > 9.22 µM | Potency [7] > 46 µM | Potency [8] | Potency [11]

N=C(N)[C@H](N=Nc1ccccc1)C(N)=O
inactive: Potency [1] > 11.4 µM | activity change, negative = inhibition [2] 20.5% | activity change, negative = inhibition [4] 1.62% | activity, negative = inhibition [5] 1.3% | Potency [6] > 46 µM | Potency [7] > 9.22 µM | Potency [8] | Potency [13] | activation [14] 1%
active: Potency [3] 0.794 µM

O=C(O)c1ccc(C(=O)O)c(C(=O)O)c1.[NH-][C@@H]1CCCC[C@@H]1[NH-].[Pt]
inactive: Potency [1] > 11.4 µM | activity change, negative = inhibition [2] 0.428% | Potency [3] | activity change, negative = inhibition [4] -9.87% | activity, negative = inhibition [5] -6.09% | Potency [6] > 46 µM | Potency [7] > 9.22 µM | Potency [13]

CN(CC(=O)O)Cc1c[nH]c2ccccc12
inactive: Potency [1] > 11.4 µM | activity change, negative = inhibition [2] -2.9% | Potency [3] | activity change, negative = inhibition [4] -8.48% | activity, negative = inhibition [5] -5.98% | Potency [6] > 46 µM | Potency [7] > 9.22 µM | Potency [13]

O=C(O)C(Sc1ccc(Cl)cc1)Sc1ccc(Cl)cc1
inactive: Potency [1] > 11.4 µM | activity change, negative = inhibition [2] 0.225% | activity change, negative = inhibition [3] -27.8% [at 2.29 µM] | activity change, negative = inhibition [4] -19.6% | activity, negative = inhibition [5] -29.3% | Potency [6] > 46 µM | Potency [7] > 9.22 µM | Potency [8] | Potency [13] | activation [14] -0.83%

O=C(O)c1cccc2cccc(-c3cccc4cccc(C(=O)O)c34)c12
inactive: Potency [1] > 11.4 µM | activity change, negative = inhibition [2] 4.88% | activity change, negative = inhibition [3] -12.3% [at 2.29 µM] | activity change, negative = inhibition [4] 10.7% | activity, negative = inhibition [5] 6.14% | Potency [6] > 46 µM | Potency [7] > 9.22 µM | Potency [13]

O=c1cnc2cnc(Oc3ccccc3)nc2n1CCc1ccccc1
active: Potency [3] 3.16 µM | Potency [9] 3.16 µM | Potency [12] 6.31 µM
inactive: Potency [1] > 11.4 µM | activity change, negative = inhibition [2] 6.02% | activity change, negative = inhibition [4] -28.7% | activity, negative = inhibition [5] -4.75% | Potency [6] > 9.22 µM | Potency [7] > 46 µM | Potency [8]

O=C(O)/C=C\C(=O)Nc1ccc2c(c1)C(=O)c1cc(F)ccc1-2
inactive: Potency [1] > 11.4 µM | activity change, negative = inhibition [2] -12.9% | activity change, negative = inhibition [4] 9.23% | activity, negative = inhibition [5] 0.748% | Potency [6] > 46 µM | Potency [7] > 9.22 µM | Potency [8] | Potency [11]
active: Potency [3] 0.794 µM | Potency [10] 3.16 µM

Nc1cc2c(nc3c4ccccc4c(N)cc3[n+]2-c2cccc3ccccc23)c2ccccc12 (tested in a mixture with another compound)
inactive: Potency [1] > 11.4 µM | activity change, negative = inhibition [2] 11.3% | activity change, negative = inhibition [4] 8.58% | activity, negative = inhibition [5] 6.04% | Potency [6] > 46 µM | Potency [7] > 9.22 µM | Potency [13]
active: Potency [3] 1.26 µM

O=C(O)CC12C[C@H]3C[C@@H](CC(O)(C3)C1)C2
inactive: Potency [1] > 11.4 µM | activity change, negative = inhibition [2] 9.34% | Potency [3] | activity change, negative = inhibition [4] -2.52% | activity, negative = inhibition [5] -1.43% | Potency [6] > 46 µM | Potency [7] > 9.22 µM | Potency [13]

FC(F)(F)c1nc(SCc2ccc(Cl)cc2)n[nH]1
inactive: Potency [1] > 11.4 µM | activity change, negative = inhibition [2] 1.59% | activity change, negative = inhibition [3] -18.8% [at 2.29 µM] | activity change, negative = inhibition [4] -9.79% | activity, negative = inhibition [5] -0.49% | Potency [6] > 46 µM | Potency [7] > 9.22 µM | Potency [8] | Potency [13] | activation [14] 8.01%

O=C(O)/C=C\C(=O)Nc1ccccn1
inactive: Potency [1] > 11.4 µM | activity change, negative = inhibition [2] 1.01% | Potency [3] | activity change, negative = inhibition [4] 11.9% | activity, negative = inhibition [5] -1.9% | Potency [6] > 46 µM | Potency [7] > 9.22 µM | Potency [8] | Potency [13] | activation [14] 4.82%
